Bioassay records: PubChem, National Center for Advancing Translational Sciences (NCATS)
Sampled rows, rich in hits. Any-hit rate of the full collection: about 19%.
VP16 counter: Gal4-VP16 reporter inhibition counter-screen | Potency, µM (titrated, usually from 53.6 µM), without a hit: at the top dose activity, negative = inhibition, usual class: inhibitors | Drosophila S2 Gal4-VP16 UAS-luciferase, luminescence, 20 h | AID 2546 | 3.5% of 310,000 active;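 note: Gal4-VP16 expression switched on by copper sulfate through the metallothionein promoter; nearly all actives have a fitted effect of over 50% in size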
TDP1 cell CPT: DT40-hTDP1 cell growth loss with CPT; chicken DT40 Tdp1-/-;hTDP1 cells + 20 nM CPT, ATP luminescence, 48 h; Potency, µM (doses to about 46.2 µM), without a hit: top-dose activity change, negative = growth inhibition, actives largely listed as inhibitors; 12% of 420,000 active; note: nearly all actives have a fitted effect of over 55% in size
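Chicken DT40 Tdp1-/- cells stably complemented with human TDP1 were seeded at 400 cells/well in medium containing 20 nM camptothecin, exposed to pin-transferred compounds, and grown at 37 °C for at least 48 hr. Viability was read as ATP luminescence.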
DT40 TDP1 no CPT: qHTS for Inhibitors of human tyrosyl-DNA phosphodiesterase 1 (TDP1): qHTS in cells in absence of CPT | 15% of 420,000 active | DT40 Tdp1-/- hTDP1 cells, no CPT, ATP luminescence, 48 h | AID 686978, 2013 | Potency, µM (top dose mostly 46.2 µM), inactives show top-dose activity change, negative = growth inhibition, actives largely listed as inhibitors; note: nearly all actives have a fitted effect of over 55% in size
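Chicken DT40 Tdp1-/- cells complemented with human TDP1, screened without camptothecin (DMSO vehicle only), 400 cells/well. Compounds pin-transferred, cells incubated at 37 °C for at least 48 hr. Growth read as ATP-dependent luminescence (CellTiter-Glo, 30 min at RT).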
RORgamma inh: inhibitors of mouse ROR gamma transcriptional activity; P51450; Drosophila S2 Gal4-RORgamma UAS-luciferase reporter, 20 h; Potency, µM (titrated, usually from 53.6 µM), inactives show at the highest dose activity change, negative = inhibition, most hits filed as inhibitors; 5.4% of 310,000 active; AID 2551; note: nearly all actives have a fitted effect of over 60% in size
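A Gal4/UAS one-hybrid system in insect cells: metallothionein-promoter Gal4–ROR gamma fusion plus Photinus luciferase reporter. Copper sulfate 700 uM final, 20 hr ambient incubation, luminescent detection after 10 min with reagent.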
TDP1 block: blocks human tyrosyl-DNA phosphodiesterase 1. Q9NUW8. recombinant TDP1, AlphaScreen DNA substrate cleavage. Potency, µM (series often up to 130 µM), for the others: top-dose activity change, negative = inhibition, actives largely listed as inhibitors. 0.28% of 350,000 active; note: nearly all actives have a fitted effect of over 40% in size
Target sequence (Q9NUW8 whole entry, looked up): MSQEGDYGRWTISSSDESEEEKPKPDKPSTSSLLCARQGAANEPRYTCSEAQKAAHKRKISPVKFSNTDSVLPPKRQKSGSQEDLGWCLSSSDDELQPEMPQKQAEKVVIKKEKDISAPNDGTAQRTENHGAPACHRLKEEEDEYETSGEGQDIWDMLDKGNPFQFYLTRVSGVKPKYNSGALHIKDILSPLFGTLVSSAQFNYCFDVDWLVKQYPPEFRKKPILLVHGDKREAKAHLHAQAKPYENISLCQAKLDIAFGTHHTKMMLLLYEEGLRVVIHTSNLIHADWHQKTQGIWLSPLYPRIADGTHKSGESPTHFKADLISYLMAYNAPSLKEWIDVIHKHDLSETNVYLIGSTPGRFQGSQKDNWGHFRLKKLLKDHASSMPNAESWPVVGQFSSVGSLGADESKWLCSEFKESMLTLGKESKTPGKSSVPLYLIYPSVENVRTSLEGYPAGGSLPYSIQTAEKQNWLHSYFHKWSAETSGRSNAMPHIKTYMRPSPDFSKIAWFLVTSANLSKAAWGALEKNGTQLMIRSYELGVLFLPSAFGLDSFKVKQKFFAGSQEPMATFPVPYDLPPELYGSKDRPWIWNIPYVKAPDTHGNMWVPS
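Here, a 5' biotin and 3' phosphotyrosine-FITC DNA oligonucleotide reports Tdp1 activity: intact substrate bridges AlphaScreen beads, while cleavage leaves a 3' phosphate and drops signal. All incubations at room temperature.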
The depositor's hits bear a star; ? = inconclusive; . = no result shown; [ ] = dose if it differs, or a comment. Calls come from the whole dose curve; as a rule, active = well fitted curve in the direction sought with a large enough effect; inconclusive = small, poorly fitted or top-dose-only effect, or another doubt; inactive = no such curve, though single readings can be large; an effect the other way counts as inactive or inconclusive. % is set by controls: 0 for no effect and ±100 for the full control effect; potency is the fitted concentration of half-maximal effect.

SMILES	VP16 counter	TDP1 cell CPT	DT40 TDP1 no CPT	RORgamma inh	TDP1 block
O=C(CN1C(=O)C2CC=CCC2C1=O)OCC(=O)c1ccc(Cl)c([N+](=O)[O-])c1 (stereo not drawn)	35.5µM*	?	?	-38.8%	2.5%
S=c1[nH]nc(CN2CCCCC2)n1Cc1ccccc1	17.8µM*	14.6µM*	16.4µM*	3.16µM*	2.3%
CN(C(=O)CSc1nnc(CN2CCCC2)n1Cc1ccccc1)c1ccccc1	.	-11.0%	-7.3%	.	-2.7%
Clc1ccc2[nH]c3c(N4CCC5(CC4)OCCO5)ncnc3c2c1	?	23.1µM*	18.4µM*	?	6.9%
CCCNC(=O)C1(C)CCN(Cc2ccc(OCc3ccccc3)cc2)C1 (stereo not drawn)	.	23.1µM*	18.4µM*	.	.
Oc1cccc(CN2CCOCC2)c1O	.	25.9µM*	?	.	.
CCOc1ccc(N2CC(NC(=O)Cc3cccs3)CC2=O)cc1 (stereo not drawn)	.	12.9%	4.3%	.	-2.6%
COc1ccc(CC(=O)NCC(=O)NC(Cc2ccccc2)C(=O)O)cc1 (stereo not drawn)	4.5%	-3.8%	-0.7%	1.8%	.
CCCCC[C@@H](C)N1C[C@H](COCc2ccccc2)Oc2cc(N3CC[C@@H](O)C3)ccc2S1(=O)=O	.	?	20.6µM*	.	.
CSc1ccc(C(=O)C2CCCN(C(=O)CCc3c(C)nn(C)c3C)C2)cc1 (stereo not drawn)	.	10.3µM*	8.2µM*	.	.
Cc1cc(NO)c(C(C)C)cc1N=O	-16.0%	8.2µM*	10.3µM*	?	-5.4%
O=C(CC(Nc1cccc(Cl)c1Cl)C(=O)OCC(=O)c1cccs1)c1ccccc1 (stereo not drawn)	-10.1%	-1.3%	-0.5%	19.7%	-5.3%
COc1cccc2cc(-c3csc(CCn4nc(C)cc4C)n3)c(=O)oc12	11.2%	?	23.1µM*	-6.0%	0.0%
COc1ccc(-c2csc(Nc3ncccc3C)n2)cc1OC	-27.2%	?	?	3.55µM*	7.0%
COc1ccc(NC(=O)c2c(NC(=O)CNCc3ccco3)sc3c2CCC3)c(OC)c1	2.51µM*	?	20.6µM*	1.12µM*	3.1%
CC(C)(C)OC(=O)NCCCC[C@H](NC(=O)c1nc[nH]c1C(=O)N1CCN(C(=O)OC(C)(C)C)CC1)C(=O)OC(C)(C)C	7.6%	?	23.1µM*	?	7.7%
Cc1ccc(NS(=O)(=O)c2ccc(C(=O)N3CC(C)CC(C)C3)cc2)cc1 (stereo not drawn)	.	20.6µM*	16.4µM*	.	0.0%
CCOC(=O)C1CCCN(CCC(=O)Nc2ccc(OC)cc2OC)C1 (stereo not drawn)	.	8.1%	-1.1%	.	-4.0%[12.3 µM]
COc1ccccc1CNC(=O)CCN1C(=O)COc2ccc(C)cc21	-3.6%	-22.2%	-23.7%	14.1%	4.4%
Cc1noc(C)c1-c1ccc(C(=O)NCCN2CCOCC2)c2occc12	.	?	29.1µM*	.	.
COc1ccc(CNC(=O)CN(C2CCCCC2)S(C)(=O)=O)cc1	-5.0%	-16.0%	-25.1%	-5.1%	2.4%
COc1ccccc1N1CCN(c2ncnc3c2cnn3C)CC1	.	?	18.4µM*	.	0.0%
Cc1cc(C)c(S(=O)(=O)NCc2ccc3c(c2)cc(C)n3C)c(C)c1	-18.7%	?	23.1µM*	?	10.9%
COc1cccc(NC(=O)CSC2=Nc3ccccc3N=C(c3ccc(F)cc3)C2)c1	.	18.4µM*	?	.	6.5%
c1ccc(Nc2ncnc3ccc(-c4cccnc4)cc23)cc1	-12.5%	?	18.4µM*	3.1%	-3.8%[56.1 µM]
CCCCN1C(C(=O)c2ccccc2)=C(OC(C)=O)c2ccccc2S1(=O)=O	.	5.17µM*	4.61µM*	.	7.0%
CCc1ccccc1-n1c(SCC(=O)Nc2ccc(C)cc2)nc2n[nH]c(C)c2c1=N	.	7.31µM*	5.17µM*	.	1.9%
